Measured values from article PMC4336329 (PLoS ONE, 2015).
In all, about 310,000 compounds went through this assay and about 14,000 (4.5%) showed an effect of 50% or more. Effects have a minus sign here. For the sample, strong results were picked, then their nearest neighbours and some compounds at random.

target: human ether-à-go-go-related gene (hERG) potassium channel (human, UniProt Q12809); experiment: primary screen, population patch clamp on CHO cells stably expressing hERG; higher = less effect of the substance
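Further: peak tail current of the secondary pulse compared with the same well before compound.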

human ether-à-go-go-related gene (hERG) potassium channel, sequence (Q12809 whole entry, looked up): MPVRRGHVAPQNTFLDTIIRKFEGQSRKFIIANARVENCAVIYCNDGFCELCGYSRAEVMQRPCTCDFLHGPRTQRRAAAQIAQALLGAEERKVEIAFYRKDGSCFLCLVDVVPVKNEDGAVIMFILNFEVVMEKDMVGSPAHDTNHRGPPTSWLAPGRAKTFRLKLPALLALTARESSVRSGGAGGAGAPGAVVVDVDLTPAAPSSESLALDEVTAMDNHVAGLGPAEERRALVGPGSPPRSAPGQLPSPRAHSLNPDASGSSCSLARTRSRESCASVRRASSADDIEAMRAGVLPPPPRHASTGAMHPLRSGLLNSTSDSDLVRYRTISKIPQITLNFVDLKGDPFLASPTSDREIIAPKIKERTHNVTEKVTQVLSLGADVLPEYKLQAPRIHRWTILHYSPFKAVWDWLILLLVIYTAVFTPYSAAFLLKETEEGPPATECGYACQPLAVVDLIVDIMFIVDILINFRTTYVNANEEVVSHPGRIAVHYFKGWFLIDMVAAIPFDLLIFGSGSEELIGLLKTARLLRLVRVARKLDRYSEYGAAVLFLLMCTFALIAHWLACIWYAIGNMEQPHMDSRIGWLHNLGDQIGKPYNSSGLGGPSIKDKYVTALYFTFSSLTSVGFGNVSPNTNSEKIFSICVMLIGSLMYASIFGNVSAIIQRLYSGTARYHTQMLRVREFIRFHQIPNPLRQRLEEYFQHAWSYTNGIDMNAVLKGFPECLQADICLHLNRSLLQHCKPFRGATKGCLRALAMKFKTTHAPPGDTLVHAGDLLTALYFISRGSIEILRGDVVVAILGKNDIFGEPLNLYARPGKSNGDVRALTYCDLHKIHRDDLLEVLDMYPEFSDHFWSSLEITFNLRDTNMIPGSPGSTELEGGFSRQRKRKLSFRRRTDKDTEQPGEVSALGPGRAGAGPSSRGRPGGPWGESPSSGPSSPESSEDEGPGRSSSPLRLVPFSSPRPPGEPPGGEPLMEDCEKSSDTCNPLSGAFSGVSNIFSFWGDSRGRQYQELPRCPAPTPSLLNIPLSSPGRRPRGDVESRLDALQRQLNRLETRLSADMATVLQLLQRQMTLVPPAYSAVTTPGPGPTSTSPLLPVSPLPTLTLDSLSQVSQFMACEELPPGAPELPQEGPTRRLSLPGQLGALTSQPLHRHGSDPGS

| SMILES | hERG current change (%, negative = inhibition) at 10uM [%] |
| --- | --- |
| O=[N+]([O-])c1ccc(NC2CCN(Cc3ccccc3)CC2)c2ccncc12 | 6.01 |
| CC1(C)Cc2nc3oc4c(NCc5ccccc5)ncnc4c3cc2CO1 | -10.7 |
| Cc1cc(NCc2ccccc2)c2ccccc2n1.Cl | -67.5 |
| CCCN(CCC)CCCNC(=S)Nc1ccc2nc(N3CCCC3)cc(C)c2c1 | -60.4 |
| COc1ccc(S(=O)(=O)NCC2CCCN(Cc3ccccc3Cl)C2)cc1 (stereo not shown) | -37.9 |
| CN1CCN(/N=C/c2nc(-c3ccccc3Cl)n3ccccc23)CC1 | -34.1 |
| CCOC(=O)N1CCC(Nc2c(OCC)c(=O)c2=O)CC1 | 3.96 |
| CC(=O)NCCC(=O)N1CCc2c([nH]c3ccccc23)C1c1cccc(C)c1 (stereo not shown) | -14.3 |
| Brc1cc2c(cc1/C=N/Nc1nc(N3CCCC3)nc(N3CCOCC3)n1)OCO2 | -51.3 |
| Cc1ccc(C)c(-n2nnnc2SCC(=O)NCC2CCCO2)c1 (stereo not shown) | -4.18 |
| FC(F)(F)c1ccc(-c2noc(CN3CCCN(C4CCCCC4)CC3)n2)cc1 | -75.7 |
| O=C(Cc1ccccc1)N[C@H](c1ccccc1)P(=O)(O)CO | 8.47 |
| COc1ccc(C(=O)c2cnc3ccccc3c2-c2ccccc2)cc1 | -9.47 |
| O=c1[nH]c2ccccc2c2nc(-c3cccc(S(=O)(=O)N4CCCC4)c3)nn12 | 21.2 |
| O=S(=O)(NCc1cn2ccsc2n1)c1cccs1 | 15.6 |
| Cc1cccc(NC(=O)CC2(CC(=O)O)CCCC2)c1 | 24.6 |
| C#CC[N+]1(CC#Cc2ccccc2)CCCCC1.[I-] | 2.16 |
| CC(=O)c1c(C)[nH]c(C(=O)OCc2cc(=O)n3cc(Br)ccc3n2)c1C | -3.69 |
| CCOc1cc(NC2CS(=O)(=O)CC2O)c(OCC)cc1NC(=O)c1ccccc1 (stereo not shown) | 5.95 |
| Cc1ccc2c(c1)nnn2C1CCN(CC(=O)NCc2ccccc2F)CC1 | -59.9 |
| NC(=O)c1ccccc1NCC(=O)c1ccc(Cl)cc1 | 16.4 |
| CCOC(=O)c1sc(NC(=O)CN2CCN(c3ccccc3)CC2)nc1C | -5.78 |

| SMILES | hERG current change (%, negative = inhibition) at 10uM [%] |
| --- | --- |
| CCOc1ccc(N2CC(C(=O)NC3CCCC3)CC2=O)cc1 (stereo not shown) | 2.11 |
| CO/N=C(\N)c1nonc1N | 0.407 |
| Cn1ncc2c(Nc3ccc([N+](=O)[O-])cc3)nc(Cl)nc21 | 18.9 |
| CCc1n[nH]c(=S)n1N=C1CCC(C)CC1 (stereo not shown) | 19.1 |
| COc1ccc(CN2CCC(CO)(Cc3ccccc3)CC2)cc1Cn1cccn1 | -76.5 |
| Cl.O=C(O)C1=CCCNC1 | -54.4 |
| Cc1cc2ccccn2c1C(=O)c1ccc(NN)c([N+](=O)[O-])c1 | -6.4 |
| CCC(=O)N1CCc2cc(S(=O)(=O)NC(CC(C)C)C(=O)N3CCc4ccccc43)ccc21 (stereo not shown) | -2.28 |
| CCCCN(CC)Cc1ccc(CNC(=S)Nc2ccccc2F)o1 | -16.3 |
| Cc1ccc(S(=O)(=O)N2CCOCC2)cc1NC(=O)Cn1ccsc1=N.Cl | -5.64 |
| O=C(Cn1c(-c2ccccc2)noc1=O)NCc1ccccc1 | 6.47 |
| Cc1cc(C)cc(N(CC(=O)Nc2ccc(Br)cc2)S(=O)(=O)c2c(C)[nH]c(=O)[nH]c2=O)c1 | -76.4 |
| COc1cccc(OC)c1C(=O)Nc1ccccc1C(=O)N1CCOCC1 | 5.4 |
| CCOC(=O)N1CCN(C(=O)C2CCN(C(=O)c3cc4sccc4n3CC)CC2)CC1 | -28.8 |
| O=C(c1cc2c(s1)CCC2)N1C(=O)c2ccccc2S1(=O)=O | 12.9 |
| O=c1[nH]c(=S)n(-c2ccc(Cl)cc2)c(O)c1/C=N/N1CCOCC1 | -6.08 |
| CN(C)C(=O)Oc1ccc(OCc2n(C)c3ccccc3[n+]2C)cc1.[Cl-] | 5.79 |
| O=C(Nc1cccc(C(F)(F)F)c1)c1cccnc1 | -21.3 |
| Cc1ccc(S(=O)(=O)N(CCCO)Cc2cc3c(C)ccc(C)c3[nH]c2=O)cc1 | -45.9 |
| COc1ccc(NS(=O)(=O)c2cccc(NC(=O)C3=NN(c4ccccc4)C(=O)CC3)c2)cc1 | -35.1 |
| COc1cccc(N2CCc3c(C)nc4ccc(Cl)cc4c32)c1 | -72.9 |
| COc1ccc(NC(=O)CCc2nnc3ccc(N4CCC(C)CC4)nn23)cc1 | -22.9 |

| SMILES | hERG current change (%, negative = inhibition) at 10uM [%] |
| --- | --- |
| CCc1ccccc1NC(=O)C(Cc1cccc(OC)c1OC)c1nn[nH]n1 (stereo not shown) | 7.41 |
| Cc1cc(C)nc(/N=C(\N)Nc2ccc3c(c2)OCCO3)n1 | 6.67 |
| O=c1c2cc(NC(=S)N3CCCC3)ccc2nc2n1CCCCC2 | -28 |
| N#C/C(=C\c1c(N2CCN(Cc3ccccc3)CC2)nc2ccccn2c1=O)S(=O)(=O)c1ccccc1 | 0.944 |
| Cc1cc(Cl)c(S(=O)(=O)NCc2cccnc2)cc1OCC(=O)NC1CCCCC1 | -53.2 |
| COc1ccc(N2CCN(C(=O)c3nc4nc(C)cc(C)n4n3)CC2)cc1 | 9.69 |
| N=c1c(C(=O)NCc2ccco2)cc2c(=O)n3ccccc3nc2n1C1CCCC1 | -77 |
| CCOC(=O)c1c(NC(=O)C(C)NCc2ccco2)sc2c1CCC(C)C2.O=C(O)C(=O)O (stereo not shown) | -4.23 |
| Br.O=C1SC(SC(=Nc2ccccc2)Nc2ccccc2)C(=O)N1c1ccccc1 (stereo not shown) | 11.1 |
| Cc1ccc(S(=O)(=O)/C(C#N)=C/c2c(N3CCCCC3)nc3ccccn3c2=O)cc1 | -29.9 |
| CN(C)c1ccc(CNn2cnnc2SCc2ccc(F)cc2)cc1 | -9.48 |
| CCCc1nc(SCC(=O)Nc2cc(C)on2)c2c(=O)n(C)c(=O)n(C)c2n1 | -2.26 |
| CCN1CCN(c2oc(/C=C/c3ccccc3)nc2C#N)CC1 | -63.1 |
| CCCOc1ccc(N2C(=O)CC(NCCNc3ccc([N+](=O)[O-])cn3)C2=O)cc1 (stereo not shown) | -72.5 |
| C[n+]1ccccc1/C=C/c1cc(Br)ccc1O.[I-] | 14.7 |
| CCN(CC(=O)NCc1ccc(Cl)cc1)C(=O)CSc1cc(C)ccc1C | -47.5 |
| CC1(c2ccccc2)NC(=O)N(CC(=O)Nc2ccc(Cl)c(S(=O)(=O)N3CCCCC3)c2)C1=O (stereo not shown) | -8.09 |
| Cc1ccc(-c2c[n+](Cc3ccc(Cl)c(Cl)c3)c3n2CCC3)cc1.[Cl-] | -68.9 |
| O=C(CCCc1ccccc1)Nc1ccc(Br)cc1F | 14.4 |
| CCCCn1c(SC(C)C(=O)NCC2CCCO2)nc2cc(C(=O)OC)ccc2c1=O (stereo not shown) | -44.9 |
| CCOc1ccc(CCNC(=O)C2CCCN(c3nn4c(=O)cc(C)nc4s3)C2)cc1 (stereo not shown) | -24.2 |
| O=C(CN1CCN(S(=O)(=O)c2ccc(F)c(Cl)c2)CC1)N1CCc2ccccc21 | -34.7 |

| SMILES | hERG current change (%, negative = inhibition) at 10uM [%] |
| --- | --- |
| Cc1ccc(S(=O)(=O)N(C)c2ccc(C(=O)NCC3(N(C)C)CCCCC3)cc2)cc1 | -65.4 |
| Cc1ccccc1S(=O)(=O)N(CC(O)CN1C(=O)NC(C)(C)C1=O)c1ccccc1 (stereo not shown) | 1.47 |
| COCCN(C(=O)COC(=O)CCc1ccc(OC)cc1)c1c(N)n(Cc2ccccc2)c(=O)[nH]c1=O | 27.6 |
| O=C(CSc1nnc(-c2ccco2)n1-c1ccccc1)NCc1ccco1 | -67.8 |
| COc1ccc(CC2(CO)CCN(S(=O)(=O)c3sccc3C)CC2)cc1 | -20.9 |
| CC1C(=O)CCN(C(C)C)C1C.Cl (stereo not shown) | 8.54 |
| CC(=O)c1ccc(NC(=S)NNC(=O)c2ccccc2[N+](=O)[O-])cc1 | 20 |
| CCn1c(=O)c(C(=O)CN2CCc3ccccc32)c(N)n(Cc2ccccc2)c1=O | 19 |
| COc1ccccc1/C=C1\SC(=S)N(NS(=O)(=O)c2ccccc2)C1=O | 8.33 |
| COc1ccc(C2C(C(=O)c3cccs3)=C(O)C(=O)N2Cc2cccnc2)cc1OC (stereo not shown) | 5.03 |
| CC(=O)Nc1ncc(Cc2cc(Cl)ccc2Cl)s1 | -1.4 |
| Cc1ccc(CN2CCN(Cc3cnc(C)[nH]3)CC2CCO)cc1 (stereo not shown) | 10.8 |
| CC(C)c1ccc(NC(=O)c2cc3c(=O)n(C)c4ccccc4c3n2C)cc1 | 6.96 |
| CCCN(CCC)Cc1c(C(=O)N/N=C/c2ccc(Br)cc2)nnn1-c1nonc1N | -15.3 |
| Cc1cccc(Oc2ncc(-c3ccc(Cl)cc3)cn2)c1 | 5.22 |
| CCCCOC(=O)c1ccc(NC(=O)C(=O)NCCN(CC)CC)cc1 | -73.2 |
| O=C(NCc1ccccn1)[C@H]1C[C@@H]1[C@H](NP(=O)(c1ccccc1)c1ccccc1)c1ccccc1 | -9 |
| COc1ccc(OC)c(NC(=O)CCN2CCN(Cc3ccccc3)CC2)c1.Cl | -32.9 |
| CC1=C(C(=O)N(C)C)C(c2ccccc2OC(F)F)NC(=O)N1 (stereo not shown) | 3.49 |
